Assay results reported in PubChem BioAssay (NCATS).
Values joined by “and” are separate entries in the source; they are usually repeats but may differ in a detail not shown here. Equal values may be shown once. Results filed as inconclusive are left out. Entries that show only a call come without a potency. Active and inactive are the calls of the source. Unless noted, calls follow the shape of the dose curve; as a rule, active = well fitted curve in the direction sought with a large enough effect; inconclusive = small, poorly fitted or top-dose-only effect, or another doubt; inactive = no such curve, though single readings can be large; an effect the other way counts as inactive or inconclusive.

Columns and labels:
[1] = Cell Viability - H-4-II-E (AID 543); also: nearly all actives have a fitted effect of over 35% in size
Procedure, shortened: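 Luminescent ATP signal (CellTiter-Glo) served as the viability read-out, with cytotoxicity seen as a concentration-dependent ATP drop. Cells were treated for 40 hours in complete medium. AC50 values derive from Hill-equation modelling.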

[2] = Cell Viability - LYMP2-001 (AID 921); also: nearly all actives have a fitted effect of over 70% in size
Procedure, shortened: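 qHTS, 1536-well; lymphoblastoid cells, 24 hr compound, 37 C; ATP by CellTiter-Glo, 30 min RT; luminescence; Hill-fit AC50.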

[3] = Cell Viability - LYMP2-005 (AID 967)
Procedure, shortened: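 qHTS viability screen in LYMP2-005 cells: 24 h at 37 C with compound, ATP luminescence via CellTiter-Glo, AC50 from Hill curves.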

[4] = Cell Viability - LYMP2-010 (AID 981); also: nearly all actives have a fitted effect of over 55% in size
Procedure, shortened: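 Luminescent ATP signal (CellTiter-Glo) served as the viability read-out. Cells of the human lymphoblastoid line were treated with compound over a concentration range for 24 hours at 37 C, and AC50 values came from Hill-equation modeling.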

[5] = Cell Viability - LYMP2-020 (AID 986); also: nearly all actives have a fitted effect of over 55% in size
Procedure, shortened: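 Luminescent ATP signal (CellTiter-Glo, 30 min at room temperature) is the read-out after 24 h compound treatment of lymphoblastoid cells at 37 C. AC50 values come from Hill-equation fits across concentrations.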

[6] = target: Estrogen receptor (Homo sapiens) (UniProt P03372); assay: qHTS assay for small molecule antagonists of estrogen receptor alpha signaling (AID 588513; active = well fitted curve in the direction sought with a large enough effect in the signal ratio, with a control signal flat, not every such curve was filed as active; the % refers to the signal ratio)
Procedure, shortened: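 Cells were plated at 5000/well and incubated 4 h at 37 C. Compounds were added as 1:2 dilution series, duplicates. 17-beta-estradiol (0.5nM final) was added for 18 h before CCF4 detection.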

[7] = target: Peroxisome proliferator-activated receptor delta (Homo sapiens) (UniProt Q03181); assay: qHTS assay for small molecule agonists of peroxisome proliferator-activated receptor delta signaling (AID 588534; calls by dose curve)
Procedure, shortened: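 Fluorescence from CCF4 substrate cleavage by beta-lactamase reporter, read 2 hrs at RT, measured agonist activity. Compounds were tested with 18 hrs exposure at 37 C. Concentration-response data fitted to Hill equation.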

[8] = qHTS assay for small molecule antagonists of peroxisome proliferator-activated receptor delta signaling (AID 588535; active = well fitted inhibition curve with a large enough effect in the signal ratio, with a control signal flat, not every such curve was filed as active; the % refers to the signal ratio;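 as to max response: cells co-treated with a PPAR-delta agonist as stimulator during compound exposure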); settings: HEK293T PPARd-UAS-bla, beta-lactamase FRET ratio, 18 h; 460 nm channel
Procedure, shortened: (§1)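 HEK293T PPAR-delta-UAS-bla cells, 4000/well, 2% charcoal/dextran FBS; 5 h 37 C; cpd titration; 18 h 37 C; CCF4 2 h RT; FI 460/530 nm; Hill fit → IC50, efficacy.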

[9] = target: Peroxisome proliferator-activated receptor delta (Homo sapiens) (UniProt Q03181); assay: as above
Procedure, shortened: as §1

[10] = target: Vitamin D3 receptor (Homo sapiens) (UniProt P11473); assay: qHTS assay for small molecule agonists of vitamin D receptor signaling (AID 588543; calls by dose curve)
Procedure, shortened: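 qHTS in agonist mode: compound titrations stimulate a VDR-driven β-lactamase reporter in HEK293T cells over 16 h at 37 °C. Response normalized to 50 nM 1α,25-dihydroxyvitamin D3 = 100%, DMSO = 0%; Hill fitting gives EC50 and maximal response.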

[11] = target: Thyroid hormone receptor beta (Homo sapiens) (UniProt P10828); assay: qHTS assay for small molecule agonists of thyroid hormone receptor beta signaling (AID 588545; calls by dose curve)
Procedure, shortened: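 Agonist-mode beta-lactamase reporter assay, HEK 293 cells, 2% charcoal/dextran FBS; cells plated 4 hrs, compound 18 hrs at 37 C, CCF4 2 hrs RT. Normalized to 10 nM T3 (100%) and DMSO (0%); Hill fit gives EC50, efficacy.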

[12] = qHTS assay for small molecule activators of the p53 signaling pathway (AID 651743; active = well fitted activation curve with a large enough effect in the signal ratio, not every such curve was filed as active; the % refers to the signal ratio); settings: HCT-116 p53RE-bla, beta-lactamase FRET ratio, 16 h; activation: stronger effect = higher value
Procedure, shortened: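 Read-out is fluorescence intensity from the LiveBLAzer B/G FRET substrate, added for 2 hours at room temperature after HCT-116 p53RE-bla cells had been incubated with compounds for 16 hours at 37 C.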

[13] = qHTS assay for small molecule activators of the nuclear factor-kappa B (NF-kB) signaling pathway (AID 651749; active = well fitted activation curve with a large enough effect in the signal ratio; the % refers to the signal ratio); settings: NF-kB-bla ME-180 cells, beta-lactamase FRET ratio, 16 h; stronger effect = higher value
Procedure, shortened: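 Readout: beta-lactamase reporter driven by an NF-kB response element, detected fluorescently as loss of FRET. Cells were the ME-180 line, treated 16 hr at 37C with pin-transferred compound.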

[14] = qHTS assay for environmental chemicals that activate the Aryl hydrocarbon Receptor (AhR) signaling pathway (AID 651777); settings: 1A2-DRE human hepatoma cells, luciferase, 24 h; activation: stronger effect = higher value; also: nearly all actives have a fitted effect of over 15% in size
Procedure, shortened: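 Reporter gene assay: hepatoma cells with DRE/CYP1A2-luciferase, 24 hr compound incubation at 37 C, 5% CO2, luminescence after One-Glo (30 min, RT).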

[15] = Cell Viability - NIH 3T3 (AID 541); settings: NIH 3T3 cell viability, qHTS; activity change, negative = cytotoxicity: at 92.2 µM (top of the series); also: nearly all actives have a fitted effect of over 25% in size
Procedure, shortened: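 Luminescent ATP signal (CellTiter-Glo) served as the viability read-out after NIH 3T3 cells were exposed to compounds over a concentration range for 40 hr at 37 °C. Hill-equation modelling of concentration-response data gave AC50.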

[16] = target: Bile acid receptor (Homo sapiens) (UniProt Q96RI1); assay: qHTS assay for small molecule agonists of farnesoid X receptor signaling (AID 588527; calls by dose curve); settings: HEK293T FXR-UAS-bla, beta-lactamase ratio, 16 h; stronger effect = higher value
Procedure, shortened: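 FXR-UAS-bla HEK293T cells (10% dialyzed FBS) preincubated 5-7 h at 37 C, then compounds at up to 92 uM for 16 h at 37 C. CCF4 beta-lactamase read-out after 2 h RT. Normalized to chenodeoxycholic acid (100 uM) and DMSO; Hill fit gave EC50 and efficacy.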

[17] = target: Glucocorticoid receptor (Homo sapiens) (UniProt P04150); assay: qHTS assay for small molecule agonists of glucocorticoid receptor signaling (AID 588532; active = well fitted curve in the direction sought with a large enough effect in the signal ratio, with a control signal flat; the % refers to the signal ratio); settings: HeLa MMTV-bla, beta-lactamase ratio, agonist, 18 h; stronger effect = higher value; percent of dexamethasone control, DMSO zero
Procedure, shortened: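 Using MMTV-bla HeLa cells in medium with 1% stripped FBS and 25 mM HEPES, compounds were titrated and incubated overnight-length (18 h). Beta-lactamase cleavage of CCF4 was quantified by dual-emission fluorescence.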

[18] = target: Glucocorticoid receptor (Homo sapiens) (UniProt P04150); assay: qHTS assay for small molecule antagonists of glucocorticoid receptor signaling (AID 588533; active = well fitted inhibition curve with a large enough effect in the signal ratio, with a control signal flat, not every such curve was filed as active; the % refers to the signal ratio;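 also: cells stimulated with 2 nM dexamethasone as agonist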)
Procedure, shortened: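 Antagonist-mode qHTS: compound titrations added to GRE-bla HeLa cells, then dexamethasone 2 nM final; 18 h, 37 C. CCF4 FRET fluorescence normalized to dexamethasone and DMSO; IC50 from Hill fit.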

[19] = target: Peroxisome proliferator-activated receptor gamma (Homo sapiens) (UniProt P37231); assay: qHTS assay for small molecule antagonists of peroxisome proliferator-activated receptor gamma signaling (AID 588537; active = well fitted inhibition curve with a large enough effect in the signal ratio, with a control signal flat, not every such curve was filed as active; the % refers to the signal ratio;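 also: reporter cells co-stimulated with 50 nM rosiglitazone agonist during compound treatment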)
Procedure, shortened: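 Antagonist mode, beta-lactamase reporter in HEK293; charcoal/dextran FBS 1%; 3000 cells/well, 37 C 6-6.5 h; cpd titration + rosiglitazone 50 nM final, 16 h 37 C; CCF4, 2 h RT; 460/530 nm; Hill fit → IC50, efficacy.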

[20] = qHTS assay for small molecule agonists of the antioxidant response element (ARE) signaling pathway (AID 651741; active = well fitted activation curve with a large enough effect in the signal ratio; the % refers to the signal ratio)
Procedure, shortened: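 Quantitative HTS in HepG2 cells stably expressing an ARE-beta-lactamase reporter; 16 h compound exposure at 37 C, followed by 2 h room-temperature incubation with LiveBLAzer B/G FRET substrate and fluorescence measurement.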

Sequence of Estrogen receptor (Homo sapiens) (P03372 whole entry, looked up): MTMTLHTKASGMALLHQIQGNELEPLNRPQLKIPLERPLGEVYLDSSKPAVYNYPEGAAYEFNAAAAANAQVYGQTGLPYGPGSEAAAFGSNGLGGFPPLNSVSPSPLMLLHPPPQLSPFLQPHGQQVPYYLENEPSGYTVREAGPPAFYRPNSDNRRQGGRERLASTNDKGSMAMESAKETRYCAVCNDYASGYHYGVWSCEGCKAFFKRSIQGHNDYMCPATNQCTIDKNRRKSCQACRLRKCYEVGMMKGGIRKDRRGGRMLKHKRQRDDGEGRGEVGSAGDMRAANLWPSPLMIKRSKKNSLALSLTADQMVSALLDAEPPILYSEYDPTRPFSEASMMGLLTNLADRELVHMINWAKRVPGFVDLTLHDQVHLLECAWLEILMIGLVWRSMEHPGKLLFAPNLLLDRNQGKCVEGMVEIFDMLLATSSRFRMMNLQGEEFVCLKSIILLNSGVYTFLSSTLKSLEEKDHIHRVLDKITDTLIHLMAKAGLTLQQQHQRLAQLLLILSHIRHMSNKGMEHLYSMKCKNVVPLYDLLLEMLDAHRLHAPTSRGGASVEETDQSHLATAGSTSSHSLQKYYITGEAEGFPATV
Sequence of Vitamin D3 receptor (Homo sapiens) (P11473 whole entry, looked up): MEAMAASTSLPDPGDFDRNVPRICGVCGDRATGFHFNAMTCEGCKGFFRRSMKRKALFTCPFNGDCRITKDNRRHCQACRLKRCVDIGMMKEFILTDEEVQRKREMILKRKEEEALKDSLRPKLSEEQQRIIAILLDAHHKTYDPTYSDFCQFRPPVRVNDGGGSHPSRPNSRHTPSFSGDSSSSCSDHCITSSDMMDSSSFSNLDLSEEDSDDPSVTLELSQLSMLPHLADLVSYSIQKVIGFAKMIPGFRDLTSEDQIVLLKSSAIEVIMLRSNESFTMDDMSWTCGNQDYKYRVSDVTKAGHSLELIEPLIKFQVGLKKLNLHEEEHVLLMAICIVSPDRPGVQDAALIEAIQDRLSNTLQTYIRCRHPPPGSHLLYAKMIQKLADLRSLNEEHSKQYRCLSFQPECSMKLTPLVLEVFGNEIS
Sequence of Peroxisome proliferator-activated receptor gamma (Homo sapiens) (P37231 whole entry, looked up): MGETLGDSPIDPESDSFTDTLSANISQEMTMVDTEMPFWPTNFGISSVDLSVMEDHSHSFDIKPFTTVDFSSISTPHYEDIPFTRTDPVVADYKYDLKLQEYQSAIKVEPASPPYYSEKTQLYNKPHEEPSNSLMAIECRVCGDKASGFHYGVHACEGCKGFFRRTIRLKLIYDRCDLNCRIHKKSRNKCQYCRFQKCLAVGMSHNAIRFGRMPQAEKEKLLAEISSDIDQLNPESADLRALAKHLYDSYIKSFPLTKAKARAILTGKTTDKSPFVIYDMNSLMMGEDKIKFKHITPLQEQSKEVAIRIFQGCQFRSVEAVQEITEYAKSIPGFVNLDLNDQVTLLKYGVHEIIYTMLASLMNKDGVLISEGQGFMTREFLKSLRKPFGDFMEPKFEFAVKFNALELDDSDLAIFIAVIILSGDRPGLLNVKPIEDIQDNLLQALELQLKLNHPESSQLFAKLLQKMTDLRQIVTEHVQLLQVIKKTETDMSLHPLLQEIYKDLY
Sequence of Peroxisome proliferator-activated receptor delta (Homo sapiens) (Q03181 whole entry, looked up): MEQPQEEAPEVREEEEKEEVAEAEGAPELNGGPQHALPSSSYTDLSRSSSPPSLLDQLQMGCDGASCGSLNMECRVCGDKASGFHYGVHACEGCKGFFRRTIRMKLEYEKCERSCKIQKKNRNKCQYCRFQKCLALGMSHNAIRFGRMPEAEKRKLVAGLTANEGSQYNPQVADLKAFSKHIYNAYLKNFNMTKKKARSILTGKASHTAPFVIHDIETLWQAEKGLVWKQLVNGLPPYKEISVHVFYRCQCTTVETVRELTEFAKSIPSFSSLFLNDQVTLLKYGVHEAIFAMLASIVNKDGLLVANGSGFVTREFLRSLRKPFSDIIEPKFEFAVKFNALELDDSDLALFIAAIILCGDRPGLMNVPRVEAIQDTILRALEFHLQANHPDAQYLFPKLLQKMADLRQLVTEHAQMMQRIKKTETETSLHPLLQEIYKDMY
Sequence of Bile acid receptor (Homo sapiens) (Q96RI1 whole entry, looked up): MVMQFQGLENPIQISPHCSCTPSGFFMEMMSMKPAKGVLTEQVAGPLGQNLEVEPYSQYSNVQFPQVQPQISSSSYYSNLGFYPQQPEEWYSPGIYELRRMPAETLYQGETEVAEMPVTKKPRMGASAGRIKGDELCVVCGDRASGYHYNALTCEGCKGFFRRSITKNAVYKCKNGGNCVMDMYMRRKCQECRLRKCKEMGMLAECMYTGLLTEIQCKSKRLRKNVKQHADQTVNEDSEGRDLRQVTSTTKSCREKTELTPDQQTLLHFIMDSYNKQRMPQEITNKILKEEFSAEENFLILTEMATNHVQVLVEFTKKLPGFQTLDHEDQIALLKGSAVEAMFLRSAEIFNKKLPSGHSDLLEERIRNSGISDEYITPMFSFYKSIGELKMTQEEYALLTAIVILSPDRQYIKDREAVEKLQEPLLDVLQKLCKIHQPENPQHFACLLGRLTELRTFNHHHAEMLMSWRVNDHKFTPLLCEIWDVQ
Sequence of Glucocorticoid receptor (Homo sapiens) (P04150 whole entry, looked up): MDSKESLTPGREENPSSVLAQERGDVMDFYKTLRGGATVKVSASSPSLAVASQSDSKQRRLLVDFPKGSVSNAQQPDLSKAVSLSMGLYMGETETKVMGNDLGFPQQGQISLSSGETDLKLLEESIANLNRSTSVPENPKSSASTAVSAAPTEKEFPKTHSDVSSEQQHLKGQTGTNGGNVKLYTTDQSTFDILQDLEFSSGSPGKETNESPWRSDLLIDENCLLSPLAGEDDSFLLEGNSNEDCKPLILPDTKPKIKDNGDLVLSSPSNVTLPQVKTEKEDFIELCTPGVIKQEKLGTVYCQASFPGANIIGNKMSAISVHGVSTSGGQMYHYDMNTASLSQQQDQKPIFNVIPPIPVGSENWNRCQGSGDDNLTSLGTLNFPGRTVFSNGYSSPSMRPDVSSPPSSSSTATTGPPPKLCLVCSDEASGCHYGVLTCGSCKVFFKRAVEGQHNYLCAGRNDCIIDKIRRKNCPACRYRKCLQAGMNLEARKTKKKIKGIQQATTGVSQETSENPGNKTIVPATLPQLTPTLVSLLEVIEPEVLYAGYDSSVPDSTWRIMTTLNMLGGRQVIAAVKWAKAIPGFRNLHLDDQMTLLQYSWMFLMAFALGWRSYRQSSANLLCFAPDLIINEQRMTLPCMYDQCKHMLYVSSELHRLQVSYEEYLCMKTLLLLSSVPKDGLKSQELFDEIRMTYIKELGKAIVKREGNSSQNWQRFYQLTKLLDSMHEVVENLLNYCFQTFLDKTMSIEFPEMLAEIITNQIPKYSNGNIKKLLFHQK
Sequence of Thyroid hormone receptor beta (Homo sapiens) (P10828 whole entry, looked up): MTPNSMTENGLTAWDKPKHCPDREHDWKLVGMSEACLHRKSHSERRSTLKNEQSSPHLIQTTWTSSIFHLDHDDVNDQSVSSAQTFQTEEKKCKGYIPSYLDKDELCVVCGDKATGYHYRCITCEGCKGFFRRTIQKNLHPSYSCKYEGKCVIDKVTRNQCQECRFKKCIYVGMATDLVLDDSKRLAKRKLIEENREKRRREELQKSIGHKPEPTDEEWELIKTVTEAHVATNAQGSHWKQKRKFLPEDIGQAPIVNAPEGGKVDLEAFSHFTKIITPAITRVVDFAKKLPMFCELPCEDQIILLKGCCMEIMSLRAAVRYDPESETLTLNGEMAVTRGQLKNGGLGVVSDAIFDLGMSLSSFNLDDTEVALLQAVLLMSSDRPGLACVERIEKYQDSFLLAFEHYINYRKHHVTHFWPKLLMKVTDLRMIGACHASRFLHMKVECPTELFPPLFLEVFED

Which Potency [1] does the source give for O=[N+]([O-])c1ccc(Cl)c(Cl)c1Cl here?
The Potency was “inactive”.

And the Potency [2]?
The Potency was “inactive”.

And the Potency [3]?
The Potency was “inactive”.

And the Potency [4]?
The Potency was “inactive”.

And the Potency [5]?
The Potency was “inactive”.

And the Potency [6]?
Its Potency is “inactive”.

What about the outcome [7] of the same compound?
The outcome was “inactive”.

And the max response [8]?
Its max response is -19.7%.

What about the outcome [9] of the same compound?
The outcome was “inactive”.

And the outcome [10]?
Its outcome is “inactive”.

And the Potency [11]?
Its Potency is “inactive”.

And the activation [12]?
The activation was -2.43% (inactive).

What about the activation [13] of the same compound?
The activation was 0.972% (inactive).

And the activation [14]?
The activation was -1.85% (inactive).

What does the source list for Nc1ccc(Cc2ccc(N)cc2)cc1?
Potency [15]: inactive; Potency [3]: inactive; activation [16]: -2.78% (inactive) and 3.63% (inactive); activation [17]: 1.44% (inactive) and -0.448% (inactive); outcome [18]: inactive; outcome [7]: inactive; max response [8]: 34.2% and -15.9%; outcome [9]: inactive; Potency [19]: inactive; outcome [10]: inactive; Potency [11]: inactive; activation [13]: -0.031% (inactive) and 0.544% (inactive); activation [14]: 1.41% (inactive) and 1.54% (inactive)

What does the source list for ClC(Cl)C(Cl)Cl?
Potency [2]: inactive; Potency [5]: inactive; Potency [6]: inactive; activation [16]: -2.53% (inactive); activation [17]: 1.52% (inactive); outcome [18]: inactive; outcome [10]: inactive; Potency [20]: inactive; activation [12]: -4.56% (inactive); activation [13]: -0.991% (inactive); activation [14]: -2.65% (inactive)

Which Potency [1] does the source give for O=[N+]([O-])c1ccc2c3c(cccc13)CC2 here?
Its Potency is “inactive”.

What about the Potency [5] of the same compound?
Its Potency is “inactive”.

And the Potency [6]?
The Potency was “inactive”.

What about the activation [16] of the same compound?
The activation was -0.314% (inactive) and -0.559% (inactive).

And the activation [17]?
Its activation is -4.28% (inactive) and -4.51% (inactive).

And the outcome [18]?
Its outcome is “inactive”.

And the outcome [7]?
The outcome was “inactive”.

And the max response [8]?
The max response was 24.6%.

And the outcome [9]?
The outcome was “inactive”.

And the Potency [19]?
The Potency was “inactive”.

And the outcome [10]?
The outcome was “inactive”.

And the Potency [11]?
The Potency was “inactive”.

And the activation [12]?
The activation was -4.24% (inactive) and -1.29% (inactive).

What about the activation [13] of the same compound?
The activation was -1.76% (inactive) and -1.52% (inactive).

For NC1CCC(CC2CCC(N)CC2)CC1 (stereo not drawn), which Potency [1] is on record?
The Potency was “inactive”.

And the Potency [3]?
The Potency was “inactive”.

And the Potency [4]?
Its Potency is “inactive”.

And the Potency [5]?
Its Potency is “inactive”.

And the Potency [6]?
The Potency was “inactive”.

And the activation [16]?
The activation was -0.153% (inactive) and 0.847% (inactive).

What about the activation [17] of the same compound?
The activation was 2.97% (inactive) and -18.9% (inactive).

And the outcome [18]?
Its outcome is “inactive”.

What about the outcome [7] of the same compound?
Its outcome is “inactive”.

And the max response [8]?
The max response was -9.87%.

What about the outcome [9] of the same compound?
Its outcome is “inactive”.

And the Potency [19]?
The Potency was “inactive”.

And the Potency [11]?
Its Potency is “inactive”.

What about the Potency [20] of the same compound?
Its Potency is “inactive”.

And the activation [12]?
Its activation is -3.72% (inactive) and -4.21% (inactive).

What about the activation [13] of the same compound?
Its activation is -0.779% (inactive) and -0.659% (inactive).

What about the activation [14] of the same compound?
Its activation is -0.669% (inactive) and 0.679% (inactive).

Which results are given for CC(C)(Cl)Cl?
Potency [15]: inactive; Potency [1]: inactive; Potency [3]: inactive; Potency [4]: inactive; Potency [5]: inactive; outcome [7]: inactive; max response [8]: -19.4%; outcome [9]: inactive; Potency [19]: inactive; outcome [10]: inactive; Potency [11]: inactive; Potency [20]: inactive; activation [12]: -1.59% (inactive); activation [13]: 0.397% (inactive)

Which Potency [15] does the source give for Oc1c(Cl)cccc1Cl here?
The Potency was “inactive”.

And the Potency [3]?
Its Potency is “inactive”.

What about the Potency [5] of the same compound?
Its Potency is “inactive”.

And the Potency [6]?
The Potency was “inactive”.

And the outcome [7]?
Its outcome is “inactive”.

And the max response [8]?
The max response was 38.7%.

What about the outcome [9] of the same compound?
The outcome was “inactive”.

And the outcome [10]?
The outcome was “inactive”.

What about the Potency [11] of the same compound?
Its Potency is “inactive”.

What about the activation [13] of the same compound?
Its activation is -0.406% (inactive).

And the activation [14]?
Its activation is 0.939% (inactive).

Which results are given for CC(Cl)CCl (stereo not drawn)?
Potency [1]: inactive; Potency [3]: inactive; Potency [4]: inactive; Potency [5]: inactive; Potency [6]: inactive; activation [17]: 4.13% (inactive); outcome [18]: inactive; outcome [7]: inactive; outcome [10]: inactive; Potency [11]: inactive; Potency [20]: inactive; activation [12]: 0.619% (inactive)

With CN(C)c1ccccc1 as the compound, how does the Potency [1] read?
The Potency was “inactive”.

And the Potency [2]?
Its Potency is “inactive”.

And the Potency [3]?
The Potency was “inactive”.

And the Potency [4]?
The Potency was “inactive”.

What about the Potency [5] of the same compound?
Its Potency is “inactive”.

And the activation [16]?
The activation was -2.07% (inactive).

What about the activation [17] of the same compound?
Its activation is -11% (inactive).

What about the outcome [18] of the same compound?
Its outcome is “inactive”.

What about the outcome [10] of the same compound?
Its outcome is “inactive”.

And the Potency [11]?
The Potency was “inactive”.

And the Potency [20]?
The Potency was “inactive”.

What about the activation [12] of the same compound?
The activation was -3.2% (inactive).
